Test [1] can be described thus: growth inhibition of DIPG glioma cells, dose response, cell-based, SU-DIPG-XVII, MIPE5.0, CellTiter-Glo, qHTS (AID 1347060; cut-off not given, nearly all actives have AC50 up to about 26 µM;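 as to AC50: cells exposed to compound for 48 hours before viability readout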). As to conditions: SU-DIPG-XVII viability, CellTiter-Glo ATP luminescence.
Test [2] is described as follows: growth inhibition of DIPG glioma cells, dose response, cell-based, JHH-DIPG-1, MIPE4.0, CellTiter-Glo, qHTS (AID 1347062; cut-off not given, nearly all actives have AC50 up to about 27 µM;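 as to AC50: cells exposed to compound for two days before readout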). As to conditions: JHH-DIPG-1 viability, CellTiter-Glo ATP luminescence.
Test [3] is described as follows: growth inhibition of DIPG glioma cells, dose response, cell-based, SU-DIPG-IV, MIPE4.0, CellTiter-Glo, qHTS (AID 1347063; cut-off not given, nearly all actives have AC50 up to about 30 µM;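 also: compound exposure lasted 48 hours before the viability readout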). As to conditions: SU-DIPG-IV viability, CellTiter-Glo ATP luminescence.
Test [4] can be described thus: growth inhibition of DIPG glioma cells, dose response, cell-based, SU-DIPG-XIII, MIPE5.0, CellTiter-Glo, qHTS (AID 1347064; cut-off not given, nearly all actives have AC50 up to about 23 µM;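 as to AC50: cells exposed to compound for 48 hours before the viability read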). As to conditions: SU-DIPG-XIII viability, CellTiter-Glo ATP luminescence.
The nature of test [5]: viability loss in pontine glioma line – cell-based, SU-DIPG-XXV, MIPE5.0, CellTiter-Glo, qHTS, dose response (AID 1347065; cut-off not given, nearly all actives have AC50 up to about 26 µM;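 also: cells exposed to compound for 48 hours before ATP readout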). As to conditions: CellTiter-Glo ATP luminescence. Background: Cellular ATP, detected with luciferase, serves as a proxy for viable cell number.
The nature of test [6]: SU-DIPG-VI glioma cell viability, MIPE4.0 library, CellTiter-Glo luminescence, qHTS (AID 1347066; cut-off not given, nearly all actives have AC50 up to about 30 µM;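 also: cells exposed to compound for 48 hours before readout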). As to conditions: CellTiter-Glo ATP luminescence.
Test [7] can be described thus: JHH-DIPG-1 glioma cell viability, MIPE5.0 library, CellTiter-Glo luminescence, qHTS (AID 1347067; cut-off not given, nearly all actives have AC50 up to about 26 µM;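 also: cells exposed to compound for 48 hours before readout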). As to conditions: JHH-DIPG-1 glioma viability, CellTiter-Glo ATP luminescence.
Test [8] can be described thus: SU-DIPG-XXV glioma cell viability, MIPE5.0 library, qHTS (AID 1347068; cut-off not given, nearly all actives have IC50 up to about 30 µM;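 as to IC50: cells exposed to compound for 48 hours before viability readout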). In general terms: qHTS replaces the single test concentration by a dilution series.
Test [9] is described as follows: sensitizers of A549 cells to miR-34 induction, primary screen, imaging, A549 dox-inducible miR-34, nuclei and caspase counts (AID 1347080;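 active = compounds whose cell count with miR-34 switched on is under 0.7 times the count with it off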). As to conditions: A549 miR-34 inducible, Hoechst nuclei count, 48 h.
Test [10] can be described thus: survival rescue of mitochondrial mutant cells in low glucose, primary screen, MELAS cybrids, Rieske KO mouse fibroblasts, CellTiter-Glo (AID 1508586;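 active = mean z-score across replicates of 1.96 or higher in either the MELAS or the Rieske mutant cell line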;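 also: z relative to plate mean and SD of compound and empty wells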).
Test [11] can be described thus: growth inhibition of DIPG glioma cells, dose response, cell-based, SU-DIPG-XIII, MIPE4.0, CellTiter-Glo, qHTS (AID 1347061; cut-off not given, nearly all actives have AC50 up to about 37 µM;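 also: cells exposed to compound for 48 hours before readout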). As to conditions: SU-DIPG-XIII viability, CellTiter-Glo ATP luminescence.
Test [12] is described as follows: modifiers of HSF1 nuclear foci, imaging, Selleck Cancer Library (AID 1347162; in the data active = plate-normalised HSF1 focus index below about 0.46). As to conditions: human cells, at 10 µM; SSMD: measured here: HSF1 foci SSMD mean; cell count: measured here: cell number; plate-normalised HSF1 focus index: stronger effect = lower value.
Test [13] can be described thus: ovarian cancer cell viability with rucaparib, profiling panel, oncology-focused library, rucaparib conditional (AID 1508598). As to conditions: patient-derived ovarian cancer cells, CellTiter-Glo viability, 144 h, stronger effect = lower value.
[14] abbreviates: stronger effect = lower value, cell number ratio, induced over uninduced.
Setting [15] is: measured here: relative caspase fold change +Dox/-Dox.
[16] abbreviates: measured here: total cells with miR-34 induction, stronger effect = lower value.
Setting [17] is: measured here: total cells without miR-34 induction.
Where [18] appears, read: MELAS cybrid survival, CellTiter-Glo 48 h, stronger effect = higher value.
The mark [19] stands for this setting: Rieske KO mouse fibroblast survival, CellTiter-Glo 72 h.

Structures are written as SMILES. Inconclusive results are not listed. Activity calls are given as the source filed them.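 The calls were made as follows, unless noted: active = normalized viability below 100% at a tested concentration; inactive = the rest.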

Usually AC50 stands for the concentration at which the activity in the assay is half-maximal. `Cc1nc(NC(=O)N2CCC[C@H]2C(N)=O)sc1-c1csc(C(C)(C)C)n1`: the AC50 in test [1] was 11.8 µM (active); in test [2], 4.69 µM (active); in test [3], 2.96 µM (active); in test [4] it was 7.42 µM (active); in test [5], 4.68 µM (active); in test [6] it was 9.35 µM (active).

On to `CNC(=O)c1ccc(N2C(=S)N(c3cnc(C#N)c(C(F)(F)F)c3)C(=O)C23CCC3)cc1F`, for which the outcome in test [1], in test [4], in test [5], in test [7] and in test [8] was inactive. The AC50 was 0.935 µM (active) in test [2], 1.32 µM (active) in [3] and 18.7 µM (active) in test [6]. Moreover, the fold change in [9] (setting [14]) is 0.909 (inactive); in test [9] (setting [15]) it was 0.701. The cell count in [9] (setting [16]) was found to be 9240; in test [9] (setting [17]), 10200. The z-score in test [10] (setting [18]) is -0.228 (inactive); in test [10] (setting [19]) it was 0.855.

`C/C(=N\NC(=S)N1CCC1)c1ccccn1`: the AC50 in test [1] is 0.00934 µM (active); in [2] it was 1.48 µM (active); in test [3], 0.0105 µM (active); in test [4], 0.0235 µM (active); in test [5] it was 0.0132 µM (active); in [6], 9.35 µM (active).

As usually defined, the IC50 is the midpoint of a concentration-inhibition curve. Turning to `CC[C@H](C)n1cc(C)c2c(C(=O)NCc3c(C)cc(C)[nH]c3=O)cc(-c3ccc(N4CCNCC4)nc3)cc21`, in [1], the result was inactive. The results for the AC50 in test [11] and in test [6] were 14.8 µM (active) and 23.5 µM (active), respectively. In addition, in test [8], the 50% inhibitory concentration (IC50) was 20.9 µM (active).

Turning to `O=C(O)CCCCCC(=O)NN=C1CCCC1`, the molecule was called inactive in [1], in [2], in test [3], in [4], in test [5] and in [6]. For the same molecule, the result in test [7] and in [8] was inactive.

As usually defined, the viability is a read-out of living cells in per cent, often relative to untreated cells. With `Cn1cnc(=N)c2[nH]cnc21`, the molecule was called inactive in test [1], in test [4], in [5], in test [7] and in test [8]. The results for the AC50 in test [2], in [3] and in [6] were 4.69 µM (active), 4.69 µM (active) and 0.235 µM (active), respectively. The fold change in [9] (setting [14]) is 0.904 (inactive); in test [9] (setting [15]), 0.712. The values for the cell count in [9] (setting [16]), in test [9] (setting [17]) and in [12] were 9400, 10400 and 7250, respectively. For the same molecule, the SSMD in test [12] stood at 2.26. The plate-normalised HSF1 focus index in test [12] was 1.08 (inactive). In addition, the z-score in test [10] (setting [18]) was -0.304 (inactive); in test [10] (setting [19]) it was -0.808. The viability in test [13] (at 0.000305 µM, OCI-C5x cells, with rucaparib 10 µM, 100% = cells with rucaparib alone) is 112% (inactive); in test [13] (at 0.000305 µM, OCI-C5x cells, without rucaparib) it was 111% (inactive); in test [13] (at 0.000305 µM, OCI-P5x cells, with rucaparib 20 µM, 100% = cells with rucaparib alone), 99% (active); in test [13] (at 0.000305 µM, OCI-P5x cells, without rucaparib) it was 94.2% (active); in test [13] (at 0.00122 µM, OCI-C5x cells, with rucaparib 10 µM, 100% = cells with rucaparib alone), 111% (inactive); in test [13] (at 0.00122 µM, OCI-C5x cells, without rucaparib), 114% (inactive). For the same molecule, the viability in test [13] (at 0.00122 µM, OCI-P5x cells, with rucaparib 20 µM, 100% = cells with rucaparib alone) was 100% (inactive); in test [13] (at 0.00122 µM, OCI-P5x cells, without rucaparib), 97.1% (active); in test [13] (at 0.00488 µM, OCI-C5x cells, with rucaparib 10 µM, 100% = cells with rucaparib alone), 107% (inactive); in test [13] (at 0.00488 µM, OCI-C5x cells, without rucaparib), 119% (inactive); in test [13] (at 0.00488 µM, OCI-P5x cells, with rucaparib 20 µM, 100% = cells with rucaparib alone) it was 108% (inactive); in test [13] (at 0.00488 µM, OCI-P5x cells, without rucaparib), 99.6% (active). Also, the viability in test [13] (at 0.0195 µM, OCI-C5x cells, with rucaparib 10 µM, 100% = cells with rucaparib alone) is 114% (inactive); in test [13] (at 0.0195 µM, OCI-C5x cells, without rucaparib), 112% (inactive); in [13] (at 0.0195 µM, OCI-P5x cells, with rucaparib 20 µM, 100% = cells with rucaparib alone), 113% (inactive); in test [13] (at 0.0195 µM, OCI-P5x cells, without rucaparib), 102% (inactive); in [13] (at 0.0781 µM, OCI-C5x cells, with rucaparib 10 µM, 100% = cells with rucaparib alone), 107% (inactive); in test [13] (at 0.0781 µM, OCI-C5x cells, without rucaparib) it was 111% (inactive). Further, the viability is 116% (inactive) in test [13] (at 0.0781 µM, OCI-P5x cells, with rucaparib 20 µM, 100% = cells with rucaparib alone); 107% (inactive) in test [13] (at 0.0781 µM, OCI-P5x cells, without rucaparib); 112% (inactive) in test [13] (at 0.313 µM, OCI-C5x cells, with rucaparib 10 µM, 100% = cells with rucaparib alone); 116% (inactive) in [13] (at 0.313 µM, OCI-C5x cells, without rucaparib); 107% (inactive) in test [13] (at 0.313 µM, OCI-P5x cells, with rucaparib 20 µM, 100% = cells with rucaparib alone); 109% (inactive) in test [13] (at 0.313 µM, OCI-P5x cells, without rucaparib). The viability was 110% (inactive) in [13] (at 1.25 µM, OCI-C5x cells, with rucaparib 10 µM, 100% = cells with rucaparib alone); 115% (inactive) in test [13] (at 1.25 µM, OCI-C5x cells, without rucaparib); 109% (inactive) in [13] (at 1.25 µM, OCI-P5x cells, with rucaparib 20 µM, 100% = cells with rucaparib alone); 109% (inactive) in test [13] (at 1.25 µM, OCI-P5x cells, without rucaparib); 100% (inactive) in test [13] (at 5 µM, OCI-C5x cells, with rucaparib 10 µM, 100% = cells with rucaparib alone); 125% (inactive) in [13] (at 5 µM, OCI-C5x cells, without rucaparib). The viability was 116% (inactive) in test [13] (at 5 µM, OCI-P5x cells, with rucaparib 20 µM, 100% = cells with rucaparib alone) and 110% (inactive) in test [13] (at 5 µM, OCI-P5x cells, without rucaparib).

The values are drawn from PubChem BioAssay.
